# Assay results reported in the supplement of paper PMC6555819.
# Experiments:
# Test in all cases: PBM binding z-score (relative to random genomic background probes); higher = stronger binding; sequences stand for … in GC…GCGATTGACAGCGTAGAATGAAGG
# [1] = system: FXR:RXRa (NR concentration 270 nM, RXRa partner concentration 90 nM)
# How it was run: (§1)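 Antibodies against each partner of ligand-free nuclear receptor dimers (one per run) detected binding on custom Agilent 4×180K protein-binding microarrays after 1 h incubation. The double-stranded probes had 34-nt variable regions carrying direct-repeat seeds, single-nucleotide variants, half-site ablations and random human genomic background sequences. Binding z-scores, from regression-normalized fluorescence, use the random background probes as reference.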
# [2] = system: LXRa:RXRa (NR concentration 270 nM, RXRa partner concentration 90 nM)
# How it was run: as §1
# [3] = system: LXRa homodimer (NR concentration 270 nM)
# How it was run: as §1
# [4] = system: LXRb:RXRa (NR concentration 270 nM, RXRa partner concentration 90 nM)
# How it was run: as §1
# [5] = system: LXRb homodimer (NR concentration 270 nM)
# How it was run: as §1
# [6] = system: PPARa:RXRa (NR concentration 270 nM, RXRa partner concentration 90 nM)
# How it was run: as §1
# [7] = system: PPARg:RXRa (NR concentration 180 nM, RXRa partner concentration 90 nM)
# How it was run: as §1
# [8] = system: PPARg:RXRa 270nM:90nM, anti-RXR (NR concentration 270 nM, RXRa partner concentration 90 nM)
# How it was run: as §1
# [9] = system: PPARg:RXRa 30nM:10nM, anti-RXR (NR concentration 30 nM, RXRa partner concentration 10 nM)
# How it was run: as §1
# [10] = system: PPARg:RXRa 90nM:30nM, anti-RXR (NR concentration 90 nM, RXRa partner concentration 30 nM)
# How it was run: as §1
# [11] = system: PPARg:RXRa DBDmut IVT, anti-RXR (DBD mutation: RXRa K156A/R161A, NR concentration 270 nM, RXRa partner concentration 90 nM)
# How it was run: as §1
# [12] = system: PPARg:RXRa IVT, anti-PPARg (NR concentration 270 nM, RXRa partner concentration 90 nM)
# How it was run: as §1
# [13] = system: PPARg DBDmut:RXRa IVT, anti-PPARg (DBD mutation: PPARg1 K132A/R137A, NR concentration 270 nM, RXRa partner concentration 90 nM)
# How it was run: as §1
# [14] = system: PPARg DBDmut IVT, anti-PPARg (DBD mutation: PPARg1 K132A/R137A, NR concentration 270 nM)
# How it was run: as §1
# [15] = system: PPARg homodimer (NR concentration 180 nM)
# How it was run: as §1
# [16] = system: PXR:RXRa (NR concentration 270 nM, RXRa partner concentration 90 nM)
# How it was run: as §1
# [17] = system: PXR homodimer (NR concentration 270 nM)
# How it was run: as §1
# [18] = system: RARa:RXR (NR concentration 270 nM, RXRa partner concentration 90 nM)
# How it was run: as §1
# [19] = system: RARa homodimer (NR concentration 270 nM)
# How it was run: as §1
# [20] = system: RARb:RXRa (NR concentration 270 nM, RXRa partner concentration 90 nM)
# How it was run: as §1
Sequence,PBM binding z-score [1],PBM binding z-score [2],PBM binding z-score [3],PBM binding z-score [4],PBM binding z-score [5],PBM binding z-score [6],PBM binding z-score [7],PBM binding z-score [8],PBM binding z-score [9],PBM binding z-score [10],PBM binding z-score [11],PBM binding z-score [12],PBM binding z-score [13],PBM binding z-score [14],PBM binding z-score [15],PBM binding z-score [16],PBM binding z-score [17],PBM binding z-score [18],PBM binding z-score [19],PBM binding z-score [20]
TCTCGTTGGTCAAAGGTCACACACTCGAAATGCG,6.33,5.68,4.45,5.88,2.23,6.57,9.51,8.55,7.87,9.27,2.72,5.29,0.705,2.09,5.26,5.86,2.2,7.31,3.39,5.27
CCTGGGAGGACAGAAGGTCAGAGCTGTCCGCTTT,1.53,1.86,0.303,1.01,-0.655,2,-0.0173,1.11,-0.659,0.29,-0.504,0.212,-1.2,-1.6,1.81,1.65,-0.162,2.16,0.121,3.35
ATCGAAAGGTCGAGGTGAGTAGAGAGAAAGGGAA,4.27,3.47,0.0492,2.46,0.462,4.49,3.29,3.59,1.45,2.36,0.416,2.34,1.55,0.427,1.76,2.19,0.327,3.31,1.21,4.11
TTACCAAGGTGAAAGATCGTTGATGCACGCCTTG,0.552,0.392,-0.574,0.286,-0.696,2.36,2.97,3.92,2.25,3.77,1.56,2.99,0.596,0.116,0.393,0.0637,-0.296,0.393,-0.301,1.23
ATCGAAAGGACGAAGGTGAGTATACCCACCCGAA,-0.0229,0.0207,-0.291,-0.347,-0.118,-0.0423,1.05,0.837,0.489,0.641,-0.74,0.283,-0.404,-0.244,0.0409,0.00854,-0.3,-0.0536,0.0942,1.17
CGAACTAGGTCAGAACAGGACAATGAAGGATGAT,1.42,1.2,0.0697,0.618,-0.134,3.06,5.27,4.32,1.93,3.26,6.72,7.28,2.05,0.683,0.602,1.23,0.343,0.703,0.399,2.98
CCGACTGGGGCAGTAAGGTTACCATACCATCCGG,0.252,-0.0103,-0.54,-0.134,-0.789,1.16,1.03,1.17,-0.0768,0.343,2.7,2.69,-1.07,-1.44,0.0978,0.28,-0.0319,0.762,-0.538,1.34
GCGAGTGGGGCATCAGCAGGTTACCATAACTTAA,-0.42,-0.14,-0.135,1.15,0.239,1.15,0.528,0.575,-0.218,0.332,3.22,2.59,-0.589,-0.427,0.496,0.25,-0.251,0.531,-0.613,0.812
CAAACTAGGTCACGAAAGGTCATAGTCGAATGAC,7.43,7.78,7.34,6.95,2.21,6.37,10.5,8.43,7.64,8.8,8.9,9.17,2.98,2.98,6.62,6.74,2.77,7.32,3.5,5.58
TCTGTTAGTTGAAGGGCAACCGACGAGTCCGTTT,0.758,0.866,0.374,0.639,0.983,0.837,-0.0567,1.91,3.09,2.14,1.61,1.1,0.429,0.734,1.19,0.704,1.02,0.521,0.738,1.65
GCGACTGGGGCATCAGCACGTTACCATAACTTAA,-0.278,-0.417,-0.429,0.31,-0.932,0.476,0.927,0.64,-0.0937,0.15,3.89,3,0.00267,-0.723,-0.048,-0.493,-0.113,-0.399,-0.0529,0.327
ACAGACAGGTGAGTGAAGGTAACTCTGCTGGACG,0.466,0.168,-0.478,-0.2,-0.638,0.435,0.657,-0.0647,-0.0941,0.019,0.709,0.604,0.385,0.0284,-0.0621,-0.18,-0.457,0.173,-0.76,0.594
CGTCAAATTTCAAGGTAACGTAACAGAAAGCAGC,0.0505,-0.0464,0.101,0.163,-0.042,0.466,0.489,-0.149,0.0887,-0.0536,-0.147,0.739,1.23,0.951,0.422,0.33,-0.166,0.634,0.311,0.427
AATACAGGGTCACTAGGCCAGAGAAGGTACGAAT,5.79,5.03,1.01,3.99,0.795,5.85,7.78,6.43,3.11,5.35,4.07,5.68,1.28,1.34,1.96,3.02,0.776,3.74,0.823,4.2
